# USP10 inh = inhibitors of human USP10 deubiquitinase; purified USP10, Ub-rhodamine fluorescence, 60 min; Ubiquitin carboxyl-terminal hydrolase 10 (Homo sapiens), Q14694; inhibition, % at 20 µM; actives 1.1% (n = 47,000)
# USP8 inh = inhibitors of human USP8 deubiquitinase; Ubiquitin carboxyl-terminal hydrolase 8 (Homo sapiens), P40818; actives 4.2% (n = 47,000); purified USP8, Ub-rhodamine cleavage fluorescence, 30 min; inhibition, % at 20 µM
# UCHL1 inh = inhibitors of human UCHL1 deubiquitinase; Ubiquitin carboxyl-terminal hydrolase isozyme L1 (Homo sapiens), P09936; purified UCHL1, Ub-rhodamine cleavage fluorescence; inhibition, % at 20 µM; actives 0.2% (n = 47,000)
# USP7 inh = inhibitors of human USP7 deubiquitinase; AID 1645854, 2021; inhibition, % at 20 µM; purified USP7, Ub-rhodamine cleavage fluorescence; actives 0.3% (n = 47,000); Ubiquitin carboxyl-terminal hydrolase 7 (Homo sapiens), Q93009
# Target sequence (Q93009 whole entry, looked up): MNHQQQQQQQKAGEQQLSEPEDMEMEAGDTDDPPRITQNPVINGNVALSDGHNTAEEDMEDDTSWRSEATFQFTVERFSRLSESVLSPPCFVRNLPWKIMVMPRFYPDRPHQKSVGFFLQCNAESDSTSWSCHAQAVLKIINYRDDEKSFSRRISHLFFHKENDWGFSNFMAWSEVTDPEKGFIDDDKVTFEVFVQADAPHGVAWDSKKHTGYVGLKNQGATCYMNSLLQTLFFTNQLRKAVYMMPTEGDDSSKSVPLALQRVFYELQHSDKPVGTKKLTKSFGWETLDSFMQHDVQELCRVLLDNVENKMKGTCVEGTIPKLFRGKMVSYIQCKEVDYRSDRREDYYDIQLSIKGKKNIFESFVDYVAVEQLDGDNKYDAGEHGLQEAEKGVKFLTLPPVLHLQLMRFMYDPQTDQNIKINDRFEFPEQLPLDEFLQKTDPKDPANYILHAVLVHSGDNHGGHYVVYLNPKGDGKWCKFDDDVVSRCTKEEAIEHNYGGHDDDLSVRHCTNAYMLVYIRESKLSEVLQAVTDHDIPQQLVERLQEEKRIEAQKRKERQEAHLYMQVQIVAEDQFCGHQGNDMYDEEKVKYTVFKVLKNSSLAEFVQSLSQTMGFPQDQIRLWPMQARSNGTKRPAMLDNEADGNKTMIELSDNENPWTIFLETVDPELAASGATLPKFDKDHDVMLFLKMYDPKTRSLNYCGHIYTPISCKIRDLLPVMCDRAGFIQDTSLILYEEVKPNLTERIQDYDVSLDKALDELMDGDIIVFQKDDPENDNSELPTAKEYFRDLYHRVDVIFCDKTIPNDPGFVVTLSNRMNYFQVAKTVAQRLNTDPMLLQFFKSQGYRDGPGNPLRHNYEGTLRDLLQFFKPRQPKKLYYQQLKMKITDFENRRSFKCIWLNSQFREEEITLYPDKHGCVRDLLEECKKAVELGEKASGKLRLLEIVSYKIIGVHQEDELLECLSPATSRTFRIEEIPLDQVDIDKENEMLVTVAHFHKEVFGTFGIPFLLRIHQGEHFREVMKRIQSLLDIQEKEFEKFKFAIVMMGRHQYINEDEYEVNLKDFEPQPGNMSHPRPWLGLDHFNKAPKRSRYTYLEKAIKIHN
# * marks the source's active call; other numbers are inactive results. An excerpt weighted towards active compounds, which were near 4.6% of everything screened. No stated cut-off is given here; in the data, active means inhibition above about 30%; inactive means the rest.
SMILES,USP10 inh,USP8 inh,UCHL1 inh,USP7 inh
Cc1ccc(-c2ccnc3[nH]c(=O)[nH]c(=O)c23)cc1,4,2,-1,0
COc1ccc(-c2csc(N)n2)c2ccccc12,-3,83*,-2,-11
CCOC(=O)c1ccc(NC(=O)Cc2sc(Nc3ccc(O)cc3)nc2O)cc1,4,0,4,-1
CC(C)c1ccc(OCC(=O)Nc2nonc2-c2ccccc2)cc1,10,11,3,5
Oc1ccc2c3c1[C@@H](O)C1OC1[C@]31Oc3cccc4c3[C@](C=C[C@@H]4O)(O2)O1 (stereo partly drawn),-11,3,0,-5
NCCCC(=O)N1CCCC2(Cc3ccccc3CN2C(=O)c2ccccc2)C1 (stereo not drawn),0,-132,-1,-30
CC(C)CNC(=O)C1Cn2ccnc2C2(CCN(C(=O)NC3CCCC3)CC2)O1 (stereo not drawn),-3,-10,-2,2
O=C(CC[C@@H]1NC(=O)N(Cc2ccccc2)C1=O)Nc1ccc2c(c1)OCO2,1,19,0,6
O=C(NCc1ccccc1F)c1nc2n(n1)-c1ccccc1S(=O)(=O)N2,12,0,1,3
CCc1cccc(CC)c1NC(=O)COC(=O)c1cc2cccc(OC)c2oc1=O,33*,62*,3,22
CN1CCN(C(=O)c2oc3ccccc3c2NC(=O)c2ccc(F)cc2)CC1,-1,41*,4,1
O=C(NC1(c2nc(-c3ccncc3)no2)CCCCC1)c1ccccc1,-1,2,-1,-7
COc1ccc(NC(=O)c2ccc(N3C(=O)N4CCc5c([nH]c6ccc(OC)cc56)[C@@]4(C)C3=O)cc2)cc1,2,31*,8,9
Cn1c2ccc(F)cc2c2ncn(Cc3ccc4c(c3)OCO4)c(=O)c21,4,32*,5,6
COc1cccc(NC(=O)CCn2c(=O)c3cccn3c3ccccc32)c1,0,5,4,4
O=C(Nc1ccccc1Cl)c1ccn(COc2ccccc2F)n1,5,35*,1,9
Cc1cc(C)c(NC(=O)CSc2nc3cn(C)nc3c(=O)n2CC2CC2)c(C)c1,13,42*,0,5
CCOc1ccc2c(c1)c(=O)c(C(=O)c1ccc(C)cc1)cn2CC(=O)Nc1ccc(C)cc1,62*,95*,24,60*
CC(=O)Nc1cccc(-c2cnc3sc(NC4CCCCC4)nn23)c1,14,47*,3,16
N#C/C(=C\c1ccc(OCc2cccc(C(=O)O)c2)cc1)c1ccc(F)cc1,77*,59*,5,31*
Cc1ccc(S(=O)(=O)N2CCCCC2c2nnc(-c3cccnc3)o2)cc1 (stereo not drawn),-2,-38,-2,-2
OCCn1c(-c2ccccc2)cn2c(-c3ccccc3)c(-c3ccccc3)nc12,5,58*,8,-1
CC(=O)NS(=O)(=O)c1ccc(NC(=O)/C=C/c2cn(-c3ccccc3)nc2-c2ccccc2)cc1,63*,65*,12,41*
O=C(Nc1ccc(Cl)cc1Cl)c1ccn(COc2ccccc2F)n1,0,20,0,5
Cc1ccc(-n2ncc3c(O)c(C(=O)Nc4ccccc4F)c(=O)[nH]c32)cc1,18,83*,2,-14
SMILES,USP10 inh,USP8 inh,UCHL1 inh,USP7 inh
Cc1cccc(C(=O)Nc2noc3nc(C)ccc23)c1,3,3,1,3
Cc1ccc(-c2noc(-c3c(O)c4cnn(-c5ccccc5)c4[nH]c3=O)n2)cc1,1,-7,1,4
Cc1ccc(NC(=O)Cn2c(=O)n(CCC(=O)NCCc3ccccc3)c(=O)c3ccccc32)cc1C,32*,23,2,13
CCOC(=O)N1CCN(C(=O)[C@H](C)NC(=O)c2cc3c(OC)c(OC)ccc3[nH]2)CC1,1,16,-2,-4
Cc1cc(C)c(O)c(-c2cc(C(=O)Nc3ccccc3Cl)[nH]n2)c1,25,97*,5,19
C[C@H]1CCC=C2C[C@H]3OC(=O)C(CN4CCN(c5ccccn5)CC4)[C@H]3[C@H](O)[C@@]21C (stereo partly drawn),0,-1,-1,-1
Cc1cc(N2CCC(NS(=O)(=O)Cc3ccccc3)C2=O)ccc1F (stereo not drawn),0,-4,-5,-5
COc1ccc(CCNc2ncnc3c2nc2n3CCCCC2)cc1OC,-1,-5,0,-2
CCNC(=O)N1CCC(Oc2cc(N3CCCC3)ncn2)C1 (stereo not drawn),-1,6,-2,-1
O=C(O)c1cc2c([nH]c3ccccc32)c(C(=O)c2c[nH]c3ccccc23)n1,-9,-41,-8,-23
COc1cccc(NC(=O)Nc2ccc3nc4n(c(=O)c3c2)CCCC4)c1,16,50*,9,13
O=C(Cc1nc(-c2ccccn2)n[nH]1)Nc1ccc(F)cc1Cl,-6,-220,-4,-7
Cc1cccc(OCCn2c(NC(=O)c3ccc(Cl)cc3)nc3ccccc32)c1,5,66*,1,4
COc1ccc(-c2cn3c(-c4ccccc4)c(-c4ccccc4)nc3n2CCc2ccccc2)cc1,4,73*,1,10
CCOc1ccc2c(c1)c(=O)c(C(=O)c1ccccc1)cn2CC(=O)Nc1ccc2c(c1)OCCO2,53*,95*,6,8
O=C(O)c1ccc(NCc2nc3ccccc3n2CCOc2ccccc2)cc1,8,17,0,0
Cc1ccc(S(=O)(=O)NCCn2c(N)c(C#N)c3nc4ccccc4nc32)cc1,-10,65*,-19,-60
COc1ccc(Nc2nnc(Cc3ccc(Cl)cc3)c(=O)[nH]2)cc1,39*,92*,0,28
CCOC(=O)c1ccc(NC(=O)C2CCN(c3nccc4sccc34)CC2)cc1,4,54*,-1,-7
Cc1ccc(-c2nc(SCC(=O)c3c(N)n(C4CC4)c(=O)[nH]c3=O)n[nH]2)cc1,3,5,1,-10
Cc1sc2ncnc(NS(=O)(=O)c3ccc(Cl)cc3)c2c1C,-5,11,-5,-54
COc1ccc(CC(=O)N2CCC(Nc3cccnc3)C2)cc1 (stereo not drawn),-5,-4,-5,-16
O=C(Cn1cc(C(=O)c2ccccc2)c(=O)c2cc(F)ccc21)Nc1ccc2c(c1)OCCO2,27,-139,5,10
NC(=O)CSc1nc2nccnc2c(=O)n1Cc1ccc(F)cc1,-6,-54,-6,-2
COc1cccc(NC(=O)[C@H](C)NC(=O)c2cc3c(OC)c(OC)ccc3[nH]2)c1,3,81*,7,6
COc1cc2c(c(OC)c1OC)-c1ccc(N3CCN(c4ccc(F)cc4)CC3)c(=O)cc1[C@@H](NC(C)=O)CC2,-6,0,2,4
